PMC5101189

What was measured:
Test in all cases: cross-linking mass spectrometry
Settings in all cases: BS3, purified complex
[1] = target: DSN1 (UniProt Q9H410)
[2] = target: SPC24 (UniProt Q8NBT2)
[3] = target: ZWINT (UniProt O95229)
[4] = target: NSL1 (UniProt Q96IY1)
[5] = target: SPC25 (UniProt Q9HBM1)
[6] = target: MIS12 (UniProt Q9H081)
[7] = target: PMF1 (UniProt Q6P1K2)

Sequence of NDC80, O14777 (O14777 whole entry): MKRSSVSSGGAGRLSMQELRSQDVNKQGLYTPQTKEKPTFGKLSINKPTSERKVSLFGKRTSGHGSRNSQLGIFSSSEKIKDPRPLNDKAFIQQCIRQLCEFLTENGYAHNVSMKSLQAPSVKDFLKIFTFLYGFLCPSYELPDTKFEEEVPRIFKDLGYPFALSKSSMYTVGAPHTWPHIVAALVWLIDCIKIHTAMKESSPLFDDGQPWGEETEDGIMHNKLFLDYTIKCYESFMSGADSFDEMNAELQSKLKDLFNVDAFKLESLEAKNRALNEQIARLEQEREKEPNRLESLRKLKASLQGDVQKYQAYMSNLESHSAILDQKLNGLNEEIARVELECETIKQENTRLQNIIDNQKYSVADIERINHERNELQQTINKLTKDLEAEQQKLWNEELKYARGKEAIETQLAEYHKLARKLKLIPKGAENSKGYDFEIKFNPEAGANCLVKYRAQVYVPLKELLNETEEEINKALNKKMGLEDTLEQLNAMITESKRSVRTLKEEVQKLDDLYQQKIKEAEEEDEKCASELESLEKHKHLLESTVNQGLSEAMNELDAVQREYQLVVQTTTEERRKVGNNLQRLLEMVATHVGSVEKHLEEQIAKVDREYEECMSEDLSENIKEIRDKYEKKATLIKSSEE
Sequence of SPC24 (Q8NBT2 whole entry): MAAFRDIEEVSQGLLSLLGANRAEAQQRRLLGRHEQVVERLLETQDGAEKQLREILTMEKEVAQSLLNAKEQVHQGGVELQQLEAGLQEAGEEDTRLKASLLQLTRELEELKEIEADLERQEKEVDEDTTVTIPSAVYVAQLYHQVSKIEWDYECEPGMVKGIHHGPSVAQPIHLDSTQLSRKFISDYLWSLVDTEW
Sequence of CENPC, Q03188 (Q03188 whole entry): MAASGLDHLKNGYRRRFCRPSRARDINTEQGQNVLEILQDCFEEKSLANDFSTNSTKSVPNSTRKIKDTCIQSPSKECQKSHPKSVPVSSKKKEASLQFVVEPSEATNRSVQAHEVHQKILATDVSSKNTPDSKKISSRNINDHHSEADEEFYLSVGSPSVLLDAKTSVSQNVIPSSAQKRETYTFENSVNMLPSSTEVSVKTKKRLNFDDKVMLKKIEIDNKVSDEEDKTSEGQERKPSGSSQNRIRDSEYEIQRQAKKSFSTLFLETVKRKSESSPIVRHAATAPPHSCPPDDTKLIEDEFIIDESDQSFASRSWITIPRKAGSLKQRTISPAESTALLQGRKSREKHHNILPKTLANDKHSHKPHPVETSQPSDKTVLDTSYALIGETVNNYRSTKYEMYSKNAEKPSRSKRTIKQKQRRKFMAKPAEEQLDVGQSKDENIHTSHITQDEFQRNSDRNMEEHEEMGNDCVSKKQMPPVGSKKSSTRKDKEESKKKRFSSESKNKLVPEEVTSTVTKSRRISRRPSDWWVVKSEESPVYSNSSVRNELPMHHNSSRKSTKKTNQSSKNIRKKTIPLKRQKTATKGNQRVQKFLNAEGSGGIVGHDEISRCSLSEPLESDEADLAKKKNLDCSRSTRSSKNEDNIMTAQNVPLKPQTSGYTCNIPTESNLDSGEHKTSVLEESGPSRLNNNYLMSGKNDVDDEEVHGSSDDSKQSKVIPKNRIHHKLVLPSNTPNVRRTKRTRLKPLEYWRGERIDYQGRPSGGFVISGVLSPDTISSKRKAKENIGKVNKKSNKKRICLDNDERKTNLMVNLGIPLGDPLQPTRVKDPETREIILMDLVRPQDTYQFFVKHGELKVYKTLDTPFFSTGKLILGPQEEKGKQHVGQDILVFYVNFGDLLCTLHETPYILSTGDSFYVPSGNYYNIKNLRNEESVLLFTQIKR
Sequence of NSL1 (Q96IY1 whole entry): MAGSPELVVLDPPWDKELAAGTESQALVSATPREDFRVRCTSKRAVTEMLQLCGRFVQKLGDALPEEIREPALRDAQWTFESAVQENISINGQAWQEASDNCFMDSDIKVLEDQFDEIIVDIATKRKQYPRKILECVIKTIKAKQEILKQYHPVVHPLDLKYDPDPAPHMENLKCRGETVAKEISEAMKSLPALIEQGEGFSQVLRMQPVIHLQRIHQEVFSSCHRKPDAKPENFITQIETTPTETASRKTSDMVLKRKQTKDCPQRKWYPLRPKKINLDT
Sequence of KNL1, Q8NG31 (Q8NG31 whole entry): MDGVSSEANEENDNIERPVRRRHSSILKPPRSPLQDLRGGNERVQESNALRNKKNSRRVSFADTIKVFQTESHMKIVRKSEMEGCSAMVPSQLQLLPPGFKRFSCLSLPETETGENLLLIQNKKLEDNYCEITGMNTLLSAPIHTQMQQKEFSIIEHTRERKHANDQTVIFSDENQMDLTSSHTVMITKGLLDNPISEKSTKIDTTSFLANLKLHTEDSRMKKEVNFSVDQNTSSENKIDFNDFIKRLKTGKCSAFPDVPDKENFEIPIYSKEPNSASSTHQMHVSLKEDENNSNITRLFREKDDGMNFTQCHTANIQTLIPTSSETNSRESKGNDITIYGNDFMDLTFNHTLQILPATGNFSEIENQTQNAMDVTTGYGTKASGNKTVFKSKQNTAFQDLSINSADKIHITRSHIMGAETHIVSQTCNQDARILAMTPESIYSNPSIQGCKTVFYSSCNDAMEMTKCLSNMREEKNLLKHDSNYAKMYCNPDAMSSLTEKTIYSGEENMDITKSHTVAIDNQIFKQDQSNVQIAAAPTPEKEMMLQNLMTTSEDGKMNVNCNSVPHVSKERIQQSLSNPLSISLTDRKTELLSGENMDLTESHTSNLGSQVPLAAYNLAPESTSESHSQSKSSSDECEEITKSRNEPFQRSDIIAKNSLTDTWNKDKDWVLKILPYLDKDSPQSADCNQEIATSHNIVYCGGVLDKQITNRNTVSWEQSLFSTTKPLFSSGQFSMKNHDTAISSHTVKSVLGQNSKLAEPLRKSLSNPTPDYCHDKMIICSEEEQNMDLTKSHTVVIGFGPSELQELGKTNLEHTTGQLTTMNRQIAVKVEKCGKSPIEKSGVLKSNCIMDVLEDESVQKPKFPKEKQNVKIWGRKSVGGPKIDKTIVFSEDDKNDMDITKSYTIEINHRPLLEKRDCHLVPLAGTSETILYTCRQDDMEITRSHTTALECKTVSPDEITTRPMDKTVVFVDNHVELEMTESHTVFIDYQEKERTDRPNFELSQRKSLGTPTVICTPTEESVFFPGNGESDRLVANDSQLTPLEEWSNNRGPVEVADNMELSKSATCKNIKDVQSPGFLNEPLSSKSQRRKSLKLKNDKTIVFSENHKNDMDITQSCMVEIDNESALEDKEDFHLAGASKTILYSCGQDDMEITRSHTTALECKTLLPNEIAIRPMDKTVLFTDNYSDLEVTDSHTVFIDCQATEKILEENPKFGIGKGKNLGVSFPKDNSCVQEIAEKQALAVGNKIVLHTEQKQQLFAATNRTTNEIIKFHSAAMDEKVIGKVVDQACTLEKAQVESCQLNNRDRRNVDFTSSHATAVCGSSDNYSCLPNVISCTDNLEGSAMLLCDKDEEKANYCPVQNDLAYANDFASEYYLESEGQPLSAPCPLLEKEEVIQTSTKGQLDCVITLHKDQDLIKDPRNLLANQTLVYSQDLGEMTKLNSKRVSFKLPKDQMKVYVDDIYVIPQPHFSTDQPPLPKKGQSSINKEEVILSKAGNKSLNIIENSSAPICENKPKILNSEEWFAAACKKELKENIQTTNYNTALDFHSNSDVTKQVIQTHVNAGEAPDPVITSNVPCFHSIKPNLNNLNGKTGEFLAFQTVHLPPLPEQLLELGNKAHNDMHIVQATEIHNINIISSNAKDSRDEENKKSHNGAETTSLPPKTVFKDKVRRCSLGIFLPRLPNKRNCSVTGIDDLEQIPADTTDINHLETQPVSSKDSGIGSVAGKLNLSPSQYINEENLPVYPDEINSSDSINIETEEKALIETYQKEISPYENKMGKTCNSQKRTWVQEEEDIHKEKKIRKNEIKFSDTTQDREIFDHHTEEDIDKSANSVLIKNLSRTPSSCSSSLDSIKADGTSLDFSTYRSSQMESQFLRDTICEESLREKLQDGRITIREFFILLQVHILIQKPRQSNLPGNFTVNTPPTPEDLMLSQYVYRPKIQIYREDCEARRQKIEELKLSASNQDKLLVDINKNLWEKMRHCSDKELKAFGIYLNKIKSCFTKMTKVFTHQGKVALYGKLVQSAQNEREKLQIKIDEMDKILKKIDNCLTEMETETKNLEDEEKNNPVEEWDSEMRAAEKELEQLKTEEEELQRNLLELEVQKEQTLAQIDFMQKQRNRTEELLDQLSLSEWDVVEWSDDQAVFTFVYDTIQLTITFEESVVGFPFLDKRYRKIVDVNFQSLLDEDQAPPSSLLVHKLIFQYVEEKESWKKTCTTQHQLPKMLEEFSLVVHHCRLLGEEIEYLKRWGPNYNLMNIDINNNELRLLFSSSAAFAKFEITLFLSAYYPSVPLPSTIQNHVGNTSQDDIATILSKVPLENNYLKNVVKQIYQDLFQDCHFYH
Sequence of SPC25 (Q9HBM1 whole entry): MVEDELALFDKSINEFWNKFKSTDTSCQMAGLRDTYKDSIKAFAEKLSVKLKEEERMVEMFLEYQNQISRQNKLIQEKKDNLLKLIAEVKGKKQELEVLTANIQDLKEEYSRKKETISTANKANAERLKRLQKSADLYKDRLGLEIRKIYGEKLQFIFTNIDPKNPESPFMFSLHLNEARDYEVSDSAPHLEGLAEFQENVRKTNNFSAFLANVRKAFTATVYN
Sequence of ZWINT (O95229 whole entry): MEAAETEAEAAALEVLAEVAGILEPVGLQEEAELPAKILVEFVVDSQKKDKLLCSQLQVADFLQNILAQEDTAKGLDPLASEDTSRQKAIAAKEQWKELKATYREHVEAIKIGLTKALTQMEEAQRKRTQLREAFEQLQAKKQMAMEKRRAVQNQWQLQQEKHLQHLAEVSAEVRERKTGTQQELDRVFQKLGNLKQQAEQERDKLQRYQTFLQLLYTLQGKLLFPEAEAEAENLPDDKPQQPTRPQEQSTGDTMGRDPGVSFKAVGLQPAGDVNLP
Sequence of ZWINT, O95229 (O95229 whole entry): as above
Sequence of NSL1, Q96IY1 (Q96IY1 whole entry): as the sequence (Q96IY1 whole entry) above

## NDC80, O14777
[1]
  cross-linked residues: K300 - K315
[2]
  cross-linked residues: K624 - K50
[3]
  cross-linked residues: K271 - K141

## KNL1, Q8NG31
[4]
  cross-linked residues: K2247 - K268

## NSL1, Q96IY1
[5]
  cross-linked residues: K275 - K203

## ZWINT, O95229
[4]
  cross-linked residues: K196 - K262

## CENPC, Q03188
[6]
  cross-linked residues: K45 - K81
[7]
  cross-linked residues: K45 - K48

## PMF1, Q6P1K2
[2]
  cross-linked residues: K79 - K98
